Results: PubChem BioAssay (NCI)
Several values for one entry are separate records, joined by “and”; a condition that tells them apart may be missing. Equal values may be shown once. About 83,000 compounds went through this panel and 20% of them were active in at least one assay; those are over-represented in the sample as a whole.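 Values shown are percent growth following 48 h exposure of cells in 96-well plates to a single concentration of compound; below 10 was considered active.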 Unmarked numbers belong to inactive results. Activity calls are given as the source filed them.

tested on: MDA-MB-468 breast; assay: NCI-60 one-dose screen, 48 h (100 = growth as untreated, 0 = no growth, -100 = all killed); conditions: 10 µM unless noted

SMILES | growth
COc1cc(/C=N/N(C)C)ccc1O | 95.8%
COc1ccc(Cl)cc1NC(=O)c1cc2c([nH]1)-c1nc(N)sc1CCC2 | 103%
CC(C)C(C(=O)CCN(C)C)c1ccc(Cl)cc1 (stereo not given) | 78.6%
C=C[Si](OC(C)=O)(OC(C)=O)OC(C)=O | 109%
C/C(=N/N=C(N)N)c1ccc(N)cc1 | 75.5%
COc1cc(CNC(=O)/C=C/c2ccccc2)ccc1OCC(=O)NO | 92.5%
O=C(Nc1nc2c(s1)CCc1c-2c(Br)n(Cc2ccccc2)c1Br)c1ccccc1 | 72.8%
Cc1ccc(Cl)cc1NC(=O)c1cc2ccccc2cc1O | -58.7% (active)
O=C(CN1C=NC2C(N3CCOCC3)=NC=NC21)c1cccc2ccccc12 (stereo not given) | 85.9%
O=c1[nH]c(=O)n(C2OC(CO)C(O)C2O)cc1I (stereo not given) | 102% and 123%
IC(I)I | 106%
CNC1=C([N+](=O)[O-])C(c2ccc(OC)cc2)C(C#N)=C(c2ccc[nH]2)O1 (stereo not given) | 96.1%
COc1ccc([N+](=O)[O-])c(S(=O)(=O)c2ccc(Cl)cc2)n1 | 52%
Cc1nccc2c3ccc(OCc4cn(-c5ccc(Cl)cc5)nn4)cc3n(CC(C)C)c12 | -1.72% (active)
C=CCn1c(SCC(=O)c2ccccc2)nnc1-c1c[nH]c2ccccc12 | 87.7%
N#Cc1cccc(CN2CCC3=C(C2)C(=O)N(Cc2ccc(Cl)cc2)C2=NCCN23)c1 | -14.9% (active)
COc1ccc2[nH]c(C(=O)OCc3ccc4c(Br)cc(Br)c(O)c4n3)cc2c1 | -77.4% (active)
Cc1ccc(S(=O)(=O)n2cc(C3C(Cl)C(=O)N3c3ccc(N4CCOCC4=O)cc3)c3ccccc32)cc1 (stereo not given) | 67.6%
Fc1ccc(-c2nc(Nc3ccc(-c4nc5ccccc5[nH]4)cc3)nc(N3CCOCC3)n2)cc1 | -84% (active)
CN(CCOc1ccc(CC2SC(=O)NC2=O)cc1)c1ccccn1 (stereo not given) | 100%

SMILES | growth
OC(c1cc(C(F)(F)F)nc2c(C(F)(F)F)cccc12)C1CCCCN1 (stereo not given) | -5.03% (active)
COc1cc(-c2cc(-c3cc(OC)c(OC)c(OC)c3)nc3nc(N)[nH]c(=O)c23)ccc1Oc1ccnc2cc(Cl)ccc12 | 15.9%
Nc1cccc2c(=S)c3ccccc3[nH]c12 | 86.1%
COC(C(=O)[C@@H](O)[C@@H](C)O)[C@@H]1Cc2cc3cc(O[C@H]4C[C@@H](O[C@H]5C[C@@H](O)[C@H](O)C(C)O5)[C@H](O)C(C)O4)c(C)c(O)c3c(O)c2C(=O)[C@H]1O[C@H]1C[C@@H](O[C@H]2C[C@@H](O[C@H]3C[C@@H](O)[C@H](OC)C(C)O3)[C@@H](O)C(C)O2)[C@H](O)C(C)O1 (stereo not given in full) | -60% (active)
ClC1=C(Cl)C(Cl)=C(Cl)C1=Cc1ccc(Cl)cc1Cl | -74.9% (active)
O=S(=O)(Nc1cc(Sc2nc3ccccc3s2)c(O)c2ccccc12)c1ccc2ccccc2c1 | -0.0972% (active)
C=CC(=O)Nc1ccc(Nc2nccc(-c3ccc(N4CCCC4)c(C#N)c3)n2)cc1 | -9.73% (active)
Cc1cc(=O)oc2c1ccc1oc(C(=O)c3ccccc3)c(C)c12 | 76.1%
Cc1ccc(NC(=O)c2ccc(Nc3ncnc4c3cnn4-c3cccc(F)c3)cc2)cc1 | 96.6%
CCSC(SCC)c1ccc(Cl)cc1 | 118%
CNC(=O)c1cc(Oc2ccc3c(c2)sc2nc(-c4ccc(N(C)C)cc4)cn23)ccn1 | 36.5%
COC(=O)C(Sc1ccc(Cl)cc1)C1SC(=S)N(Cc2ccccc2)C1=O (stereo not given) | 94.7%
O=C1CCCc2nc(Nc3ccc(S(=O)(=O)Nc4ccc([N+](=O)[O-])cc4)cc3)ncc21 | 99.8%
O=C(/C=C/c1ccccc1)CC(c1ccccc1)N1CCOCC1 (stereo not given) | 92.4%
COc1cc(NC(=O)Nc2cccc(-c3cc(=O)c4c(OC)c(OC)c(OC)cc4o3)c2)cc(OC)c1OC | 40.4%
Cc1ccc(S(=O)(=O)NCCCNc2cc(-c3cn(C(C)(C)C)nc3-c3cccc(O)c3)ccn2)cc1 | 35.5%
O=C1/C(=C/c2ccc(F)cc2)Sc2c(Br)cccc21 | 84.1%
COc1ccc(-c2cc(-c3cc(OC)ccc3OC)nc(SCC(=O)c3ccccc3)c2C#N)cc1 | 106%
CC1=C[C@@H]2c3c(c(O)c(O)c4oc5cc(O)cc(O)c5c(=O)c34)[C@@H](c3cc(O)c(O)c4oc5cc(O)cc(O)c5c(=O)c34)[C@@H]2C(C)(C)C1 | -19.5% (active)
CN(C)CCCn1c2c(c3ccncc3c1=O)C(=O)c1ccccc1-2 | -16% (active)
